Drawing on PubChem BioAssay, this text covers composite z-score for 36 molecules.

This experiment has as its system Fibrinogen (Alexa647-labelled). As to the kind of experiment: Alexa647-fibrinogen binding to printed small molecules – biochemical, small-molecule microarray, 635/667 nm fluorescence, artefact control for SMM control-protein annotation, profiling panel (AID 1131).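 Note: z-score merges 667 nm fluorescence with per-spot signal-to-noise over triplicate slides.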 The conditions noted are these: fibrinogen-A647 binding fluorescence, higher = more signal.
The molecule `C=C(C)C1C(=C)CN([C@H](CO)c2ccccc2)C1=O` (stereo partly specified) yielded a composite z-score of -0.0803.

`COc1ccc(C(O)C2C=CC3C(=O)N(c4ccccc4)C(=O)C3N2Nc2ccccc2F)cc1OCc1ccccc1` (stereo unspecified) displayed a composite z-score of 0.991.

On to `COCCCNC(=O)[C@@]1(Cc2ccccc2)N=C(c2ccc(OCCCO)cc2)O[C@H]1c1ccccc1`, for which the composite z-score was 0.959.

In the case of `CC(C)C(CO)N1C(=O)[C@@H]2[C@H]3C(=O)OCC=C[C@H]3OC23C=CCN(C(C)C)C(=O)[C@@H]13` (stereo partly specified), the composite z-score was -0.841.

The molecule `[N-]=[N+]=Nc1ccccc1[C@H]1OC(c2ccc(OCCCO)cc2)=N[C@@]1(Cc1ccccc1)C(=O)O` yielded a composite z-score of 1.04.

Consider `Cc1ccc(S[C@]2(C(=O)NC(C)C)CC(=O)N(Cc3ccccc3Cl)[C@@H]2c2ccc(CO)cc2I)cc1`, for which the composite z-score turned out to be 0.628.

With `CN(C)CCCCCCNC(=O)[C@@H]1C[C@@H]2C(=O)N[C@@H](CCCCN)C(=O)N2[C@@H]1c1cccc(OCCO)c1`, the composite z-score came to 1.01.

Molecule `CC(C)(C)OC(=O)CC[C@]12N=C(c3ccc(OCCCO)cc3)O[C@H]1c1ccccc1N(CCS(=O)(=O)c1ccccc1)C2=O` came in with a composite z-score of 0.957.

Molecule `COCCn1c(C(=O)N2CCCC2)cc2c1C[C@H]1CN(C(=O)c3ccccc3)[C@@](Cc3ccc(F)cc3)(C(=O)OC)[C@@H]21` showed a composite z-score of 1.02.

Molecule `CC1CC/C=C\[C@H]2OC34C=CCN(C(C)(C)C)C(=O)[C@H]3N(CCCCCCO)C(=O)[C@@H]4C2C(=O)O1` (stereo partly specified) displayed a composite z-score of -0.988.

The molecule `COCCOC(=O)N1C(=O)[C@@]2(c3cc(C#Cc4ccc(OC)cc4)ccc31)[C@H](C(N)=O)[C@H]1C(=O)O[C@H](c3ccccc3)[C@H](c3ccccc3)N1[C@@H]2c1ccccc1OCCO` returned a composite z-score of 1.

With `O=C1OCCC/C=C\[C@H]2OC34C=CCN(c5ccc6ccccc6c5)C(=O)[C@H]3N(CCCCCCO)C(=O)[C@@H]4C12` (stereo partly specified), the composite z-score was -1.74.

In turn, `COc1ccc([C@H]2C[C@H]3C(Br)=C[C@@H]2C(=O)[C@]32CO2)cc1` registered a composite z-score of -0.325.

For the molecule `COCCOC(=O)N1C(=O)[C@@]2(c3cc(C#CCCO)ccc31)[C@H](c1ccc(OCCO)cc1)N1[C@H](c3ccccc3)[C@H](c3ccccc3)OC(=O)[C@H]1[C@@H]2C(=O)N1CCN(c2ncccn2)CC1`, the composite z-score came to 0.756.

In turn, `Cc1ccc(C(C)CC(O)C2C=CC3C(=O)N(C)C(=O)C3N2NC(=O)OC(C)(C)C)o1` (stereo unspecified) yielded a composite z-score of 0.314.

Take `C=CC[C@@]1(C(=O)N(C)C)N=C(c2ccc(OCCCO)cc2)O[C@@H]1c1ccccc1N=[N+]=[N-]`: the composite z-score worked out at 0.776.

For the molecule `COCCOC(=O)N1C(=O)[C@@]2(c3cc(C#CCCO)ccc31)[C@H](C(=O)Nc1nc3ccccc3s1)[C@H]1C(=O)O[C@H](c3ccccc3)[C@H](c3ccccc3)N1[C@@H]2c1ccc(OCCO)cc1`, the composite z-score came to 0.944.

For `O=C(c1ccccc1)N1Cc2ccccc2[C@@H]2OC(c3ccc(OCCCO)cc3)=N[C@]2(Cc2ccccc2)C1=O`, the composite z-score stood at 0.924.

Consider `NCCCCCNC(=O)[C@@H]1C[C@@H]2C(=O)N[C@@H](Cc3ccccc3)C(=O)N2[C@@H]1c1cccc(OCCO)c1`, for which the composite z-score came to 0.968.

Molecule `COc1ccc([C@H]2OC[C@@H]3CC4(CC=CC4)C(=O)N32)cc1` gave a composite z-score of -0.163.

Regarding `CN1C(=O)C2C=CC(C(O)Cc3ccccc3)N(Nc3ccccc3)C2C1=O` (stereo unspecified), the composite z-score amounted to 0.944.

Regarding `[N-]=[N+]=NCc1ccccc1[C@@H]1OC(c2ccc(OCCCO)cc2)=N[C@]1(Cc1ccccc1N=[N+]=[N-])C(=O)N1CCOCC1`, the composite z-score came out at 0.857.

`COc1ccc(CCNC(=O)[C@@]2(Sc3ccc(C)cc3)CC(=O)N(C3CCCCC3)[C@@H]2c2ccc(CO)cc2I)cc1` had a composite z-score of 0.151.

As for `[N-]=[N+]=NCc1ccccc1[C@@H]1OC(c2ccc(OCCCO)cc2)=N[C@]1(CCS(=O)(=O)c1ccccc1)C(=O)NCc1ccccc1`, the composite z-score was determined as 0.964.

In turn, `O=C1OCC=C[C@H]2OC34C=CCN(CCN5CCOCC5)C(=O)[C@H]3N(CCCO)C(=O)[C@@H]4[C@@H]12` (stereo partly specified) returned a composite z-score of 0.38.

Regarding `CCc1oc(CC[C@@H](CO)NC(=O)NCCn2cc(C3(O)CCCCC3)nn2)c(C(=O)OC)c1C(=O)OC`, the composite z-score came out at 0.685.

Molecule `COC(=O)[C@@]1(Cc2ccc(F)cc2)[C@H]2c3cc(C(=O)N(C)C)n(Cc4nc5ccccc5[nH]4)c3C[C@H]2CN1C(=O)c1ccccc1` displayed a composite z-score of 0.843.

For the molecule `COc1ccc(CCN2C(=O)[C@@]3(c4ccc([N+](=O)[O-])cc4)CC(=O)N(C4CCCCC4)[C@@H]3c3ccc(CO)cc32)cc1`, the composite z-score was -0.382.

Molecule `O=C(O)[C@@]1(CCS(=O)(=O)c2ccccc2)COC(c2ccc(OCCCO)cc2)=N1` returned a composite z-score of -1.2.

`CC(C)C[C@@H]1NC(=O)[C@H]2C[C@@H](C(=O)NCCCCCCN)[C@@H](c3ccc(O)cc3)N2C1=O` registered a composite z-score of 0.8.

Take `CCCC[C@H]1OB(O)C[C@H]2C1=C(COc1ccccc1)C[C@H]1C(=O)N(C)C(=O)[C@H]12`: the composite z-score was -0.0052.

The molecule `O=C1O[C@H](c2ccccc2)[C@H](c2ccccc2)N2[C@H]1[C@@H](C(=O)N1CCN(c3ncccn3)CC1)[C@]1(C(=O)Nc3ccc(C#CC4=CCCCC4)cc31)[C@H]2c1ccc(O)cc1` gave a composite z-score of 0.756.

`C#CCN(CC=C(C)C)[C@H](CO)c1ccccc1`: the composite z-score is -0.0376.

`Cc1ccc(S[C@]2(C(=O)NCCN3CCOCC3)CC(=O)N(Cc3ccccc3Cl)[C@@H]2c2ccc(CO)cc2)cc1` registered a composite z-score of -1.85.

`O=C1NC(=O)C2C1C=CC(C(O)Cc1ccccc1)N2Nc1ccc(Cl)cc1Cl` (stereo unspecified) yielded a composite z-score of 0.773.

For `C=CCOC(=O)[C@@H]1[C@H]2C(=O)O[C@H](c3ccccc3)[C@H](c3ccccc3)N2[C@H](c2ccc(OCCOC(=O)[C@@H]3C[C@@H]4C(=O)N5CCC[C@H]5C(=O)N4[C@@H]3c3ccc(O)cc3)cc2)[C@@]12C(=O)Nc1ccc(I)cc12`, the composite z-score was found to be 0.837.
